# Laboratory results taken from PubChem BioAssay AID1850 (Southern Research Specialized Biocontainment Screening …, 2009).
# Among all 310,000 compounds or so, about 1,000 (0.32%) were called active. The rule behind the calls is not given here. The list is a sample of the results. Results with a measured potency or affinity are listed apart.
# Assay: Inhibition of PhoP regulon, Salmonella typhi GFP reporter cells, confirmation, 4 h (AID 1850);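 note: 0% = induced wells with vehicle and 100% = uninduced wells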
# Details: Salmonella Typhi PhoP-promoter GFP reporter, fluorescence, at 50 µM, stronger effect = higher value
row,Compound,inhibition
1,COC(=O)COc1ccc(C(=O)Cn2c(NCCCO)nc3ccccc32)cc1,4.11% (inactive)
2,Cc1ccc(C(=O)CCS(=O)(=O)c2ccc(Br)cc2)cc1,-6.22% (inactive)
3,Cc1ccc(C(=O)CCS(=O)(=O)c2ccc(Cl)cc2)cc1,2.23% (inactive)
4,COc1ccc(CC(=O)Oc2ccc(C(C)C)cc2)cc1S(=O)(=O)N1CCOCC1,5.73% (inactive)
5,Cc1ccc(S(=O)(=O)NN2C(=O)c3ccccc3NC2c2ccco2)cc1 (stereo not drawn),-0.11% (inactive)
6,O=C(O)c1ccc2c(c1)N(Cc1ccccc1)C(=O)c1ccccc1S2=O (stereo not drawn),-5.21% (inactive)
7,COc1ccc(CSc2nnnn2Cc2ccccc2)cc1OC,-8.33% (inactive)
8,COC(=O)C1=CO[C@@H](OC2OC(CO)C(O)C(O)C2O)[C@@H]2C(CO)=CC[C@H]12 (stereo partly drawn),-13% (inactive)
9,CN(C)C(=O)C12CCC(C)(C(=O)C1Br)C2(C)C (stereo not drawn),7.02% (inactive)
10,NC1=NC[C@H](Cc2ccccc2)N1CCc1cc(C(F)(F)F)cc(C(F)(F)F)c1,-32.4% (inactive)
11,NC1=NC[C@H](c2ccccc2)N1CCc1cccc(F)c1,12.6% (inactive)
12,FC(F)(F)c1cc(CCN2C(=S)NC[C@@H]2CC2CCCCC2)cc(C(F)(F)F)c1,-1.84% (inactive)
13,CCCC[C@@H]1CN=C(N)N1CCc1cc(C(F)(F)F)cc(C(F)(F)F)c1,11.5% (inactive)
14,Cc1ccc(S(=O)(=O)N2CCCN(S(=O)(=O)c3ccc(C(F)(F)F)cc3)CC2)cc1,-17.3% (inactive)
15,Cc1cc(=O)[nH]c(N/N=C/c2ccccn2)n1,18.1% (inactive)
16,Cc1nnc(N/N=C/c2c[nH]c3ccccc23)[nH]c1=O,-1.2% (inactive)
17,Clc1cnc(N/N=C/c2ccncc2)c(Cl)c1,1.77% (inactive)
18,Cc1ccccc1C(=O)Nc1ccnn1C1CCN(CCCc2ccccc2)CC1,-1.21% (inactive)
19,CN(C)C(=O)c1sccc1Oc1ccc(F)cc1[N+](=O)[O-],7.3% (inactive)
20,COC(=O)c1sccc1Oc1ccc(F)cc1[N+](=O)[O-],4.41% (inactive)
21,COc1ccc(CSCC(=O)Nc2ccccc2SC)cc1,8.6% (inactive)
22,COc1cc2ncnc(NCCCN3CCOCC3)c2cc1OC,-4.12% (inactive)

row,Compound,inhibition
1,COc1ccc(C(=O)OC2CCN(C)CC2)cc1,3.95% (inactive)
2,CN1CCC(OC(=O)c2ccccc2)CC1,8.65% (inactive)
3,CN1CCC(OC(=O)c2ccccc2Cl)CC1,-6.15% (inactive)
4,CN1CCC(OC(=O)c2cccc(Cl)c2)CC1,4.43% (inactive)
5,CCOC(=O)c1ncn2c1C(=O)OC2(C)C,6.54% (inactive)
6,CCOc1ccccc1OCc1nn2c(-c3ccc(C)cc3)nnc2s1,3% (inactive)
7,C#CCOCCOCCOCCNc1nc(N2CCOCC2)nc(N2CCN(C(=O)CCCCCCCCCCNC(=O)[C@H]([C@@H](C)CC)n3cc(CCCCN=C(N)N)nn3)CC2)n1,5.04% (inactive)
8,C#CCOCCOCCOCCNc1nc(N2CCN(C(=O)CCCCCCCCCCNC(=O)[C@H]([C@@H](C)CC)n3cc(CCCCCN)nn3)CC2)nc(N2CCN(C(=O)CCCCCCCCCCNC(=O)[C@H](CO)n3cc(CCCCCN)nn3)CC2)n1,9.35% (inactive)
9,C#CCOCCOCCOCCNc1nc(N2CCN(C(=O)[C@H]([C@@H](C)CC)n3cc(CCCCN)nn3)CC2)nc(N2CCN(C(=O)[C@H]([C@@H](C)CC)n3cc(CCCN=C(N)N)nn3)CC2)n1,-1.05% (inactive)
10,C#CCOCCOCCOCCNc1nc(N2CCOCC2)nc(N2CCN(C(=O)CCCCCCCCCCNC(=O)[C@H](CO)n3cc(CCCCCN)nn3)CC2)n1,-10.9% (inactive)
11,O=C(COC(=O)/C=C/c1ccc([N+](=O)[O-])cc1)NCc1ccccc1,-8.81% (inactive)
12,CCCCCCC(C)n1cc(C(C)=O)c(=O)n(C)c1=O (stereo not drawn),-9.33% (inactive)
13,CN(C)CCNC(=O)CCCNC(=O)Cn1cnc2sc3c(c2c1=O)CCCC3,12.2% (inactive)
14,Cc1ccc(-c2nn(C)c(=O)c3ccccc23)cc1S(=O)(=O)NCCO,-2.47% (inactive)
15,COCC1=C(C(=O)OC(C)OC(=O)OC(C)C)N2C(=O)[C@@H](NC(=O)/C(=N\OC)c3csc(N)n3)[C@H]2SC1 (stereo partly drawn),15.8% (inactive)
16,CO/N=C(\C(=O)N[C@@H]1C(=O)N2C(C(=O)O)=C(COC(N)=O)CS[C@H]12)c1ccco1,-2.22% (inactive)
17,COc1ccc(OCC(=O)Nc2c3c(nn2-c2ccccc2)CS(=O)(=O)C3)cc1,-4.09% (inactive)
18,CC1=NCCc2c1[nH]c1ccccc21,5.56% (inactive)
19,CCCC/C=C1\CCc2c([nH]c3ccccc23)C1=O,8.47% (inactive)
20,O=C(CCS(=O)(=O)Cc1ccc(Cl)cc1)NCCc1ccccc1,-1.47% (inactive)
21,CC1=C(C(=O)OC(C)C)C(c2ccc(C)o2)C(C(=O)OC(C)C)=C(C)N1,6.14% (inactive)
22,COc1ccccc1CN1CC(C(=O)NC2CCCCC2)CC1=O (stereo not drawn),1.61% (inactive)

row,Compound,inhibition
1,Cc1ccc(/C(O)=C/c2nc3ccccc3oc2=O)cc1,-11.1% (inactive)
2,O=c1oc2ccc(Cl)cc2nc1/C=C(\O)c1ccco1,-30.4% (inactive)
3,Cc1ccc2oc(=O)c(/C=C(\O)C(C)(C)C)nc2c1,-12.4% (inactive)
4,CC(C)(C)/C(O)=C/c1nc2ccccc2oc1=O,-3.78% (inactive)
5,Cc1ccc(/C(O)=C/c2nc3cc(C)ccc3oc2=O)cc1,-48.6% (inactive)
6,CC(C)C/C(O)=C/c1nc2cc(Cl)ccc2oc1=O,-18.3% (inactive)
7,COc1ccc(CNC(=O)CN2C(=O)c3ccccc3C2=O)cc1,-5.61% (inactive)
8,CC(=O)c1ccccc1OCCn1nc(C(=O)O)c2ccccc2c1=O,1.39% (inactive)
9,COc1ccc(S(=O)(=O)N2CCCC2CNC(=O)C(=O)NCCc2ccccc2)cc1 (stereo not drawn),0.4% (inactive)
10,O=C(Nc1cc(C(F)(F)F)ccc1N1CCOCC1)C1=NN(c2ccccc2)C(=O)CC1,0.11% (inactive)
11,Cc1ccccc1-c1nnn(CC(=O)N(C)CC(=O)Nc2ccccc2C(F)(F)F)n1,6.76% (inactive)
12,COc1c[nH]n(-c2ccccc2)c(=O)c1=O,5.23% (inactive)
13,CN(C)CCCNC(=O)c1ccc(-c2ccccc2)cc1,12.6% (inactive)
14,C=CCNC(=O)c1ccc(-c2nc(-c3ccccc3)cs2)cc1,0.25% (inactive)
15,CC1CCCCC12NC(=O)N(CC(=O)NCc1ccc3c(c1)OCO3)C2=O (stereo not drawn),5.06% (inactive)
16,N#Cc1cc2c(nc1SCC(=O)O)CCCCC2,9.95% (inactive)
17,CCCNC(=O)c1cn(CC)c2cc(N3CCN(C(=O)c4ccco4)CC3)c(F)cc2c1=O,1.38% (inactive)
18,CCCCNC(=O)c1cn(CC)c2cc(N3CCN(C)CC3)c(F)cc2c1=O,-13.3% (inactive)
19,CCN(CC)CCNC(=O)c1cn(CC)c2cc(N3CCN(C(=O)c4ccco4)CC3)c(F)cc2c1=O,5.87% (inactive)
20,CCn1cc(C(=O)NCC(C)C)c(=O)c2cc(F)c(N3CCN(C(=O)c4ccco4)CC3)cc21,1.03% (inactive)
21,CCN(CC)CCNC(=O)c1cn(CC)c2cc(N3CCN(C)CC3)c(F)cc2c1=O,-0.07% (inactive)
22,CCn1cc(C(=O)NCc2ccccc2)c(=O)c2cc(F)c(N3CCN(C(=O)c4ccco4)CC3)cc21,-5.58% (inactive)

row,Compound,inhibition
1,CCn1cc(C(=O)NCc2cccc(F)c2)c(=O)c2cc(F)c(N3CCN(C(=O)c4ccco4)CC3)cc21,-0.01% (inactive)
2,CCn1cc(C(=O)NCCC(C)C)c(=O)c2cc(F)c(N3CCN(C)CC3)cc21,5.29% (inactive)
3,COc1ccc(C(C)NC(=O)Cc2cccs2)cc1 (stereo not drawn),1.87% (inactive)
4,O=C(Nc1nnc(Cc2ccccc2F)s1)c1ccccc1Cl,-2.4% (inactive)
5,O=C(COC(=O)C1CCN(c2ccc(C(F)(F)F)cn2)CC1)NCc1ccc(F)cc1,2.12% (inactive)
6,CC(Oc1ccccc1)C(=O)Nc1ccc(S(=O)(=O)Nc2nccs2)cc1 (stereo not drawn),-2.94% (inactive)
7,COC(=O)c1c(C(=O)OC)c(-c2ccc(OC)cc2)n2c1CS(=O)(=O)C2,-2.28% (inactive)
8,CCOc1ccccc1N(CC(=O)N1CCOCC1)S(=O)(=O)c1ccccc1,11.6% (inactive)
9,CCOc1ncccc1C(=O)Nc1cccc(Cl)c1Cl,-6.65% (inactive)
10,COC(=O)c1ccc(C)c(NC(=O)CCc2cc(OC)c(OC)c(OC)c2)c1,8.83% (inactive)
11,COc1cc(/C=N/NC(=O)c2ccncc2)cc(OC)c1OC,6.9% (inactive)
12,COc1cccc(C(O)c2cnc(C(C)C)n2C)c1 (stereo not drawn),5.41% (inactive)
13,CCCC(=O)Nc1c2c(nn1-c1ccc(F)cc1)CS(=O)(=O)C2,-3.29% (inactive)
14,CCn1cc(C(=O)NCC2CCCO2)c(=O)c2cc(F)c(N3CCN(C)CC3)cc21 (stereo not drawn),1.91% (inactive)
15,CCn1cc(C(=O)NN)c(=O)c2cc(F)c(N3CCOCC3)cc21,-10.2% (inactive)
16,CCCCNC(=O)c1cn(CC)c2cc(N3CCN(C(=O)c4ccco4)CC3)c(F)cc2c1=O,-5.26% (inactive)
17,CCCCCCNC(=O)c1cn(CC)c2cc(N3CCN(C)CC3)c(F)cc2c1=O,-4.8% (inactive)
18,CCn1cc(C(=O)N[C@H](C)c2ccccc2)c(=O)c2cc(F)c(N3CCN(C)CC3)cc21,2.31% (inactive)
19,CCn1cc(C(=O)NN)c(=O)c2cc(F)c(N3CCN(C)CC3)cc21,3.76% (inactive)
20,CCn1cc(C(=O)NCCCO)c(=O)c2cc(F)c(N3CCN(C)CC3)cc21,6.73% (inactive)
21,Cc1cccn2c(=O)c(C(=O)NCCCN3CC(C)CC(C)C3)c(O)nc12 (stereo not drawn),0.48% (inactive)
22,COc1cccc2cc(C(=O)OCC(=O)NCc3ccc4c(c3)OCO4)c(=O)oc12,7.88% (inactive)
